Source: PubChem (National Center for Advancing Translational Sciences (NCATS))
The entries come from a sample that favours hits as a whole.
HT1080 IDH1KD tx – HT-1080 IDH1 knockdown cell toxicity (counter line); Potency, µM (top dose mostly 46.1 µM), inactives show top-dose activity, negative = toxicity, actives largely listed as cytotoxic; AID 686971; 360,000 compounds, 2% hits; HT-1080 IDH1 knockdown viability, ATP luminescence, 48 h;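 also: potency is read from the fitted curve at half-maximal effect; 0% = DMSO wells and -100% = cell-free medium wells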
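HT-1080-IDH1KD cells (IDH1 knocked down), 750/well in RPMI with 5% FBS, treated with compound 48 h at 37 degrees C. Viability by CellTiter-Glo luminescence, normalised to DMSO and no-cell wells; concentration-response curves classed.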
12-LOX inh – ALOX12 (human) lipoxygenase inhibition; Potency, µM (series often up to 108 µM), for inactives: top-dose activity change, negative = inhibition, hits mostly inhibitors; purified 12hLO, xylenol orange hydroperoxide absorbance; P18054; 580,000 compounds, 1.1% hits; also: potency is read from the fitted curve at half-maximal effect
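Purified human 12hLO (150 nM final) in 25 mM Hepes, 0.01% Triton X-100, pH 7.0 was preincubated 15 min at room temperature with compound. Then 40 uM arachidonic acid was added, 30 min. Hydroperoxide was read by Fe-XO absorbance ratio 573/405 nm.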
DT40 TDP1 no CPT – qHTS for Inhibitors of human tyrosyl-DNA phosphodiesterase 1 (TDP1): qHTS in cells in absence of CPT; DT40 Tdp1-/- hTDP1 cells, no CPT, ATP luminescence, 48 h; 420,000 compounds, 15% hits; AID 686978, 2013; Potency, µM (series often up to 46.2 µM), inactives show at the highest dose activity change, negative = growth inhibition, most hits filed as inhibitors; also: potency is read from the fitted curve at half-maximal effect; nearly all actives have a fitted effect of over 55% in size
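Luminescent ATP content (CellTiter-Glo) served as the growth readout. Knockout chicken DT40 cells expressing human TDP1 were exposed to compounds without camptothecin for a minimum 48 hr at 37 °C.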
HT1080-NT tox – kills 2HG-producing HT-1080-NT fibrosarcoma cells. Potency, µM (doses to about 46.1 µM), without a hit: at the highest dose activity, negative = less viability, hits mostly cytotoxic. 360,000 compounds, 1.6% hits. HT-1080-NT fibrosarcoma viability, CellTiter-Glo ATP luminescence, 48 h;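 also: NT is the 2HG producing partner of a matched IDH1 knockdown line; potency is read from the fitted curve at half-maximal effect; 0% = DMSO-treated cells and -100% = media-only wells without cells; nearly all actives have a fitted effect of over 55% in size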
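A 48-hour cytotoxicity screen used HT-1080-NT cells plated 2 hours before compound delivery. ATP-based CellTiter-Glo luminescence measured viability, normalized to DMSO and no-cell controls.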
IL-1B inflam inh – inflammasome signaling inhibition, IL-1 beta readout; 360,000 compounds, 4.7% hits; activity change, % at 57.5 µM; THP-1 LPS/ATP IL-1B secretion, AlphaLISA, 16 h; hits give low values; in the data active = activity change below about -50%; inconclusive = mostly about -30% to -49%
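Secreted IL-1B measured by AlphaLISA bead assay after 16 h compound exposure of THP-1 cells; compounds (final up to 57.5 uM) added 1 h before LPS (250 ng/mL) and ATP (1.25 mM) stimulation; lower signal means less secretion.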
TDP1 cell CPT – growth inhibition of DT40 Tdp1-/-;hTDP1 cells with camptothecin (screen for TDP1 inhibitors). chicken DT40 Tdp1-/-;hTDP1 cells + 20 nM CPT, ATP luminescence, 48 h. Potency, µM (series often up to 46.2 µM), without a hit: top-dose activity change, negative = growth inhibition, most hits filed as inhibitors. 420,000 compounds, 12% hits; also: potency is read from the fitted curve at half-maximal effect; nearly all actives have a fitted effect of over 55% in size
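Cell growth measured by CellTiter-Glo luminescence after a minimum 48 h, 37 C compound exposure with 20 nM CPT in Tdp1-knockout DT40 cells stably expressing hTDP1, seeded 400/well; qHTS titration format.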
* = called active by the depositor; ? = inconclusive; . = not tested or not shown; [ ] = dose if it differs, or a comment. Unless noted, calls follow the shape of the dose curve; as a rule, active = well fitted curve in the direction sought with a large enough effect; inconclusive = small, poorly fitted or top-dose-only effect, or another doubt; inactive = no such curve, though single readings can be large; an effect the other way counts as inactive or inconclusive. Unless noted, % is scaled to controls: 0 for no effect and ±100 for the full control effect.

SMILES	HT1080 IDH1KD tx	12-LOX inh	DT40 TDP1 no CPT	HT1080-NT tox	IL-1B inflam inh	TDP1 cell CPT
Cc1cc(C(F)(F)F)nn1CC(=O)NCC(=O)N1CCCCCNC(=O)CC1c1ccccc1 (stereo not drawn)	.	36%	.	.	.	.
COc1cc(NC(=O)CCCSc2nc(-c3ccco3)cc(C(F)(F)F)n2)cc(OC)c1OC	-17%	-29%	?	-16%	-7	?
COCc1nn2c3c(cnc2c1-c1ccccc1)C(=O)CC(c1ccc(OC)cc1OC)C3 (stereo not drawn)	.	-14%	.	.	.	.
CCCCNC(=O)CN1CCN(Cc2ccc3cc(OC)ccc3c2)CC1	-13%	?	18µM*	-5%	0	?
CCN1CCN(C(=O)Cn2ncc3c4ccccc4n(Cc4c(C)cc(C)cc4C)c3c2=O)CC1	.	-20%	16µM*	.	.	?
COc1ccc(CNC(=O)C2CC(c3cc(C(F)(F)F)cc(C(F)(F)F)c3)=NO2)cc1 (stereo not drawn)	9%	-15%	4.6µM*	10%	63	3.3µM*
Clc1cccc(COc2cccc(-n3cnnn3)c2)c1	.	-3%	.	.	.	.
CCc1cc2c(NCC(=O)O)ncnc2s1	8%	0%	?	3%	-2	-3%
Cc1cccc(N2CCN(C(=O)Cn3ncc4c([nH]c5ccccc54)c3=O)CC2C)c1 (stereo not drawn)	.	?	15µM*	.	.	?
Cn1c(C(=O)N2CCCC(C(=O)NCCc3ccccc3)C2)cc2sccc21 (stereo not drawn)	?	-59%	5.8µM*	?	15	5.8µM*
Cc1ccc(S/C(=N/S(=O)(=O)c2ccc(Cl)cc2)c2ccccc2)cc1	.	.	10µM*	.	.	11µM*
CC(C1CC1)N(Cc1ccccc1)S(=O)(=O)c1ccccc1Cl (stereo not drawn)	.	-9%	.	.	.	.
COc1ccc(-c2csc(-c3c(C)c(C)nn(C)c3=O)n2)cc1OC	.	-11%	.	.	.	.
O=S(=O)(Nc1ccc(N2CCCCC2)cc1)c1ccc(F)cc1	5%	?	29µM*	3%	5	16µM*
O=C(c1ccccc1)N1c2ncnn2C2(CCCCC2)[C@@H]2CCCC[C@@H]21	.	-24%	?	.	.	?
CNc1cc(C2CC(NC(=O)CCn3c(C)cccc3=O)C2)nc(N)n1 (stereo not drawn)	.	32%	.	.	.	.
O=C1c2c(-c3ccc(Br)cc3)noc2CCN1Cc1cn(-c2ccccc2)nn1	-25%	8%	?	?	0	21µM*
COC(=O)[C@H](Cc1c[nH]c2ccccc12)NCc1cccc(B(O)O)c1	3%	?	-2%	-2%	-66*	24%
COCCNC(=O)/C(C#N)=C/c1ccc(O)cc1	-13%	3%	-14%	-10%	2	-21%
CC1=C(/C=C/C(C)=N\NC(=O)c2ccncc2)C(C)(C)CCC1	-5%	19%	?	-3%	22	?
Cc1cccc(NC(=S)Nc2ccc(Oc3ccccc3)cc2)n1	-2%	10µM*	?	-28%	-20	?
CN(C)c1cccc(C(=O)Nc2ccc(C#N)cc2)c1	.	-9%	.	.	.	.
O=C1/C(=C/c2ccc(Cl)c(Cl)c2)Cc2ccccc21	.	39%	.	.	.	.
O=C1C=C(c2n[nH]nc2-c2ccccc2)C[C@@H](c2ccc(F)cc2)C1	-3%	89%	16µM*	0%	-18	?
CCN(CC)C(=O)COc1ccc(/C(C)=N/NC(=O)c2ccccc2-n2cccc2)cc1	-1%	335%	?	7%	-2	-15%
COC(=O)c1ccccc1NC(=O)C1CCCN(S(=O)(=O)c2ccc(F)cc2)C1 (stereo not drawn)	11%	0%	10µM*	15%	-1	15µM*
Cc1onc(-c2cnn(C)c2NCc2ccc(C#N)cc2)c1C(=O)N(C)c1cccnc1	.	3%[176 µM]	.	.	.	.
OC[C@@H]1O[C@H](CNC2CCOCC2)[C@H](N2CCCCC2)[C@@H]1O	.	15%[176 µM]	.	.	.	.
